# Laboratory results: PubChem BioAssay (EPA / NIEHS)
# “And” between values parts separate entries of the source, which are not always exact repeats. Equal entries are not always repeated. Some compounds were tested as several samples or in several runs, with calls that do not always agree. The source made the active and inactive calls. The calls were made as follows: active = hit-call score of the fitted dose curve at least 0.9, where 1 is the maximum; inactive = score below 0.9.
# Read-out: Interleukin-1 alpha (IL1a), IL1A (gene 3552)
# Assay: BSK_IMphg_IL1a: BioMAP Diversity Plus: IMphg Assay for Interleukin-1 alpha (IL1a) Biomarker Activity (AID 2284290)
# Conditions: primary human endothelial cells with macrophages
# Description: BSK_IMphg is a cell-based, multiplexed-readout assay that uses venular endothelial cells and macrophages, a human vascular primary cell, with measurements taken at 24 hours after chemical dosing in a microplate: 96-well plate.BSK_IMphg_IL1a is an assay component measured in the BSK_IMphg assay. It measures IL-1a antibody related to regulation of gene expression using ELISA technology.Data from the assay component BSK_IMphg_IL1a was analyzed at the endpoint, BSK_IMphg_IL1a, in the positive analysis fitting direction relative to DMSO as the negative control and baseline of activity. Using a type of binding reporter, gain or loss-of-signal activity can be used to understand protein changes. To generalize the intended target to other relatable targets, this assay endpoint is annotated to the 'cytokine' intended target family, where the subfamily is 'interleukins'.
# The levels of cell surface (or secreted, indicated by the prefix "s") biomarker endpoints were measured by ELISA. Overt cytotoxicity to cells in confluent adherent cultures (all systems other than the BT system) was assessed by measuring total protein levels using sulforhodamine B (SRB) staining in parallel cultures at the time of biomarker measurements, indicated as SRB endpoints. For proliferation assays for adherent cell types, individual cell types are cultured at sub-confluence and relative cell numbers quantified by SRB staining at time points optimized for each system (48 h: 3C and CASM3C systems; 72 h: BT and HDF3CGF systems; 96 h: SAg system). SRB was performed by staining cells with 0.1% SRB after fixation with 10% TCA and reading wells at 560 nm.Viability and proliferation of PBMC (T cells) was quantified by Alamar Blue reduction for the SAg and BT systems. For PBMC viability (referred to as PBMC Cytotoxicity within the assay endpoint names), cells were plated (75,000/well in a 96-well plate) and then chemical samples added for 1 h before addition of activators, SEB and TSST-1 (20 ng/mL final concentration each). Cells were incubated for 90 h. Then, Alamar Blue (20 uL/well) (Invitrogen, Cat DAL1100) was added for 6 h, and the plates were read with a fluorescence microplate reader at 546/580 nm (excitation/emission). For PBMC proliferation, cells were plated and activated as above but incubated for only 16 h prior to addition of Alamar Blue. Plates were read after 6 h.
SMILES,AC50,outcome
O=C(O)CCC(F)(F)C(F)(F)C(F)(F)C(F)(F)C(F)(F)F,9.45 µM (active),inactive
O=P(O)(O)CCC(F)(F)C(F)(F)C(F)(F)C(F)(F)C(F)(F)C(F)(F)C(F)(F)C(F)(F)F,,inactive
O=C(O)C(F)(F)OC(F)(F)C(F)(F)OC(F)(F)C(F)(F)OC(F)(F)C(F)(F)C(F)(F)C(F)(F)F,44.1 µM (active) and 22.4 µM (active),
O=C(O)CCC(F)(F)C(F)(F)C(F)(F)C(F)(F)C(F)(F)C(F)(F)F,5.95 µM (active) and 16.4 µM (active) and 20.5 µM (active),
CN(Cc1cnc2nc(N)nc(N)c2n1)c1ccc(C(=O)N[C@@H](CCC(=O)O)C(=O)O)cc1,,inactive
CN(CCO)S(=O)(=O)C(F)(F)C(F)(F)C(F)(F)C(F)(F)C(F)(F)C(F)(F)C(F)(F)C(F)(F)F,,inactive
O=P(O)(O)CCC(F)(F)C(F)(F)C(F)(F)C(F)(F)C(F)(F)C(F)(F)F,,inactive
C=CC(=O)OCCC(F)(F)C(F)(F)C(F)(F)C(F)(F)C(F)(F)C(F)(F)C(F)(F)C(F)(F)F,,inactive
OCC(F)(F)C(F)(F)C(F)(F)C(F)(F)C(F)(F)C(F)(F)C(F)(F)C(F)(F)C(F)(F)C(F)(F)C(F)(F)F,,inactive
O=C(CC(=O)C(F)(F)C(F)(F)C(F)(F)F)c1cccs1,47.6 µM (active),inactive
O=S(=O)(O)C(F)(F)C(F)(F)C(F)(F)C(F)(F)C(F)(F)C(F)(F)C(F)(F)C(F)(F)C(F)(F)C(F)(F)F,,inactive
